Growth inhibition, inhibition and outcome data for 20 compounds are collected here from PubChem BioAssay.

As usually defined, the inhibition is the drop in the measured response relative to a control, in per cent.

Values without a mark were called inactive. For some of these results: Results with a measured potency or affinity are listed apart. Calls of active or inactive are those of the source. Unless noted, the rule behind the calls is not given here.

Assay [1] is described as follows: antimalarial activity against Dd2 strain (AID 2302;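 active = growth inhibition above 50% at the single 2 µM test dose, taken to imply half-maximal potency below 2 µM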;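 note: 0% = DMSO untreated growth and 100% = chloroquine plus artemisinin killed control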). The note with it: P. falciparum Dd2 in RBCs, LDH growth readout, 72 h; at 2 µM; active compounds read high.
Assay [2] is described as follows: human hepatoma cell viability loss – ATP luminescence, cytotoxicity control for P. falciparum antimalarial project, primary screen (AID 2303;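 active = inhibition above 50%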;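 note: 0% = DMSO wells and 100% = digitonin-killed cells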). The conditions noted are these: HepG2 viability, 24-48 h, at 10 µM, active compounds read high.
For assay [3], the target named is L-lactate dehydrogenase (Plasmodium falciparum (isolate CDC / Honduras)) (UniProt Q27743). As to the kind of experiment: PfLDH activity inhibition – cell lysate, 3D7 strain, counter-screen for P. falciparum growth inhibition project (AID 2304).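 Note: 0% = vehicle and 100% = reference inhibitor.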 The note with it: P. falciparum 3D7 crude extract, LDH APAD/NBT absorbance; at 2 µM; active compounds read high.
Sequence of L-lactate dehydrogenase (Plasmodium falciparum (isolate CDC / Honduras)) (Q27743 whole entry, looked up): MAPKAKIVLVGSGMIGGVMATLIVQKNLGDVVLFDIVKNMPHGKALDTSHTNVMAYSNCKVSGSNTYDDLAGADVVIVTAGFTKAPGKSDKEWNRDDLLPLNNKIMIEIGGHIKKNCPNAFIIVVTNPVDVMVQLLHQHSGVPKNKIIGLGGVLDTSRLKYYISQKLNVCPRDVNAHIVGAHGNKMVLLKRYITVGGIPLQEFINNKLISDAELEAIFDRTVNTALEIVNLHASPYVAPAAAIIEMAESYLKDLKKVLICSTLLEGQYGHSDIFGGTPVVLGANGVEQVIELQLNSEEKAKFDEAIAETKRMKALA
Assay [4] can be described thus: inhibition of 3D7 malaria parasite growth – strain 3D7 (AID 2306).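 Note: 0% = DMSO wells and 100% = chloroquine plus artemisinin control wells.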 The conditions noted are these: P. falciparum 3D7 erythrocytic growth, LDH absorbance, 72 h; at 2 µM; active compounds read high.
For assay [5], the target named is Calcium-dependent protein kinase 1 (Plasmodium falciparum (isolate 3D7)) (UniProt P62344). Briefly: PfCDPK1 kinase inhibitors, biochemical, TCAMS library (AID 1159585; cut-off not given, nearly all actives have IC50 up to about 0.98 µM;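 note: inhibitors leave more ATP so luminescence rises with inhibition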). The note with it: recombinant PfCDPK1, Kinase-Glo ATP depletion luminescence. Background: Kinase-Glo measures the ATP left after a reaction by luminescence.
Sequence of Calcium-dependent protein kinase 1 (Plasmodium falciparum (isolate 3D7)) (P62344 whole entry, looked up): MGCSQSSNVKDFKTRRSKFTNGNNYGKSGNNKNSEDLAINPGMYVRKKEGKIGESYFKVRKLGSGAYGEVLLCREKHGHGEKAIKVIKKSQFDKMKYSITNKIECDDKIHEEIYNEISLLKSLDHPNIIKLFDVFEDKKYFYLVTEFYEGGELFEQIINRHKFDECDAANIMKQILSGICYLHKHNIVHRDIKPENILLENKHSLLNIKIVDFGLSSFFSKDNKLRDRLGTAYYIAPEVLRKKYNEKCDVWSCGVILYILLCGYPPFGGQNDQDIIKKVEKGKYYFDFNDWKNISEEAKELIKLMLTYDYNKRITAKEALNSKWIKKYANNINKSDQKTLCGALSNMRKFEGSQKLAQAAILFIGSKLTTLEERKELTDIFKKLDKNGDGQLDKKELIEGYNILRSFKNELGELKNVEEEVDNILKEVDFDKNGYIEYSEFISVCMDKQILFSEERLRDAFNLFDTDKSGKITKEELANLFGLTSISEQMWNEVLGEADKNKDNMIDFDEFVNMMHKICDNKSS
In assay [6] the target is Plasmodium falciparum protein kinase 6 (PK6, PF3D7_1337100) (UniProt Q8IDW1). As to the kind of experiment: PfPK6 kinase inhibitors, biochemical, TCAMS library (AID 1159586). The note with it: recombinant PfPK6, Kinase-Glo ATP depletion luminescence.
Sequence of Plasmodium falciparum protein kinase 6 (PK6, PF3D7_1337100) (Q8IDW1 1-305): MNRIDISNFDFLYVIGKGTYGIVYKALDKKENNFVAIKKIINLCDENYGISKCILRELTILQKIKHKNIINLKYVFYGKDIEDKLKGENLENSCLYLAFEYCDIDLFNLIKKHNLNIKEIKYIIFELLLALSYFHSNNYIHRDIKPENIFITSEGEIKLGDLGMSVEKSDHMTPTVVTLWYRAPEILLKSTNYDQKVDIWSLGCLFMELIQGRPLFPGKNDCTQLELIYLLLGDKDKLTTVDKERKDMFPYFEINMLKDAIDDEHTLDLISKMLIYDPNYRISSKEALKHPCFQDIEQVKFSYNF
Assay [7] deals with Protein kinase 7 (PK7), Plasmodium falciparum 3D7 (PF3D7_0213400) (UniProt Q7YTF7). As to the kind of experiment: inhibition of Plasmodium PK7 catalytic activity – biochemical, TCAMS antimalarial set, Kinase-Glo luminescence (AID 1159587). The conditions noted are these: recombinant PfPK7, Kinase-Glo ATP depletion luminescence.
Sequence of Protein kinase 7 (PK7), Plasmodium falciparum 3D7 (PF3D7_0213400) (Q7YTF7 1-343): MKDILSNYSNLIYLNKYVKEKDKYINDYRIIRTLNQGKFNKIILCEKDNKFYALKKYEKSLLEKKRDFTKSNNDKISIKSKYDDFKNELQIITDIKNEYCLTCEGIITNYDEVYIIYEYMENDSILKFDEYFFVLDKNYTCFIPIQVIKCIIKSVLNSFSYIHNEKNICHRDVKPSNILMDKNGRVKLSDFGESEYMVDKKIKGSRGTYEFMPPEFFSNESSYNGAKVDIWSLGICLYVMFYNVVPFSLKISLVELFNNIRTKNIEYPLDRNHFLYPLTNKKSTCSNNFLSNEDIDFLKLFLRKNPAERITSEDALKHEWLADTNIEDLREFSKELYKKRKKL
Assay [8] deals with Calcium-dependent protein kinase 4 (Plasmodium falciparum (isolate 3D7)) (UniProt Q8IBS5). As to the kind of experiment: PfCDPK4 kinase inhibitors, biochemical, TCAMS library (AID 1159588; cut-off not given, nearly all actives have IC50 up to about 0.91 µM). The conditions noted are these: recombinant PfCDPK4, Kinase-Glo ATP depletion luminescence.
Sequence of Calcium-dependent protein kinase 4 (Plasmodium falciparum (isolate 3D7)) (Q8IBS5 whole entry, looked up): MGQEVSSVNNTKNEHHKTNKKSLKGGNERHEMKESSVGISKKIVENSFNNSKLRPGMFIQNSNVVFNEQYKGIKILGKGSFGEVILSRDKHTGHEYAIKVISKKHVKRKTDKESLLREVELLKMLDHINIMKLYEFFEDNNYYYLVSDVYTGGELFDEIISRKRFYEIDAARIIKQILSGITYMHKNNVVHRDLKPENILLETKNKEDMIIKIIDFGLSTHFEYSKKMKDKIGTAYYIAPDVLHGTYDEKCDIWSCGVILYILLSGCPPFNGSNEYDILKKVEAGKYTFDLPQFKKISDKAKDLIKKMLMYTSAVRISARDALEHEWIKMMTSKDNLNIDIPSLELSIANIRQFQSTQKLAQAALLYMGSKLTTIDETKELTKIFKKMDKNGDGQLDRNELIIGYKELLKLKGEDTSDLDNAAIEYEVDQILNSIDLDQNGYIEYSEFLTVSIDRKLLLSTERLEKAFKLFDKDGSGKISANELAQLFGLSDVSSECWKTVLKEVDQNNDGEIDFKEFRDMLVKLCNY

In the case of `Cn1cncc1C(=O)Nc1ccc(-c2cccc(-c3nc4ccc(C(F)(F)F)cc4[nH]3)c2)cc1`, the growth inhibition was 3% in assay [1] and 100% (active) in assay [4]. The inhibition in assay [2] is 34%; in assay [3], 4%. Further, the outcome in assay [5], in assay [6], in assay [7] and in assay [8] was inactive.

For the compound `Cc1cccc2[nH]c(-c3cccc(-c4ccc(NC(=O)NCc5ccccc5)cc4)c3)nc12`, the growth inhibition in assay [1] was 47%; in assay [4], 101% (active). For the same compound, the inhibition in assay [2] was 35%; in assay [3], -2%. The outcome in assay [5], in assay [6], in assay [7] and in assay [8] was inactive.

`Cc1[nH]c(C)c(-c2ccc(Oc3cccc(Cl)c3)cc2)c(=O)c1Cl`: the figures for the growth inhibition in assay [1] and in assay [4] were 97% (active) and 99% (active), respectively. The figures for the inhibition in assay [2] and in assay [3] were 40% and -3%, respectively. For the same compound, the outcome in assay [5], in assay [6], in assay [7] and in assay [8] was inactive.

`CCC[C@@H]([C@@H](CC(C)C)C(=O)N[C@@H](CCCCNC(=O)c1ccccn1)C(=O)Nc1nccs1)N(O)C=O`: the growth inhibition in assay [1] was 100% (active); in assay [4] it was 101% (active). For the same compound, the inhibition in assay [2] was -23%; in assay [3], -3%. Besides, the result in assay [5], in assay [6], in assay [7] and in assay [8] was inactive.

For the compound `Cc1ccc2nc(/C=C/c3cccc4cc[nH]c34)[nH]c2c1`, the growth inhibition in assay [1] is 92% (active); in assay [4], 100% (active). The results for the inhibition in assay [2] and in assay [3] were 9% and -3%, respectively. For the same compound, the outcome in assay [5], in assay [6], in assay [7] and in assay [8] was inactive.

As to `O=C(C=Cc1ccc(F)cc1)NC1CCC(CCN2CCc3ccc(-c4cnccn4)cc3CC2)CC1` (stereo not given), the results for the growth inhibition in assay [1] and in assay [4] were 65% (active) and 99% (active), respectively. For the same compound, the inhibition is 32% in assay [2] and 1% in assay [3]. For the same compound, the result in assay [5], in assay [6], in assay [7] and in assay [8] was inactive.

On to `CC(CN1CCN(C)CC1)C(=O)Nc1cccc(-c2ccc(-c3nc4ccccc4[nH]3)s2)c1` (stereo not given), for which the values for the growth inhibition in assay [1] and in assay [4] were 59% (active) and 97% (active), respectively. Moreover, the inhibition in assay [2] and in assay [3] was 2% each time. For the same compound, the result in assay [5], in assay [6], in assay [7] and in assay [8] was inactive.

As to `COC(=O)c1cccc(CNCc2ccc(-c3ccc(-c4nc5ccccc5[nH]4)s3)cc2)c1`, the growth inhibition in assay [1] is 79% (active); in assay [4], 100% (active). The figures for the inhibition in assay [2] and in assay [3] were 20% and 4%, respectively. Besides, the result in assay [5], in assay [6], in assay [7] and in assay [8] was inactive.

With `C=CCc1cc(SC)ccc1Oc1ccc(N)cc1`, the values for the growth inhibition in assay [1] and in assay [4] were 2% and 96% (active), respectively. For the same compound, the results for the inhibition in assay [2] and in assay [3] were 12% and 4%, respectively. In addition, the outcome in assay [5], in assay [6], in assay [7] and in assay [8] was inactive.

For `COc1cc2nc(N[C@@H](CO)c3ccccc3)nc(NCc3ccccc3)c2cc1OC`, the growth inhibition in assay [1] is 71% (active); in assay [4] it was 101% (active). Further, the inhibition in assay [2] was 6%; in assay [3], 1%. Besides, the outcome in assay [5], in assay [6], in assay [7] and in assay [8] was inactive.

For `O=C1COC(c2ccccc2)(c2ccccc2)CN1CC1CCN(Cc2ccc(O)cc2Cl)C1` (stereo not given), the growth inhibition was 81% (active) in assay [1] and 85% (active) in assay [4]. In addition, the inhibition in assay [2] is 53% (active); in assay [3], 2%. In addition, the result in assay [5], in assay [6], in assay [7] and in assay [8] was inactive.

As for `CN(C(=O)Cc1ccc(Cl)cc1)C1CCN(CCCCCNC(=O)/C=C/c2ccc(Cl)c(Cl)c2)CC1`, the growth inhibition was 16% in assay [1] and 83% (active) in assay [4]. In addition, the inhibition in assay [2] is 69% (active); in assay [3], -6%. The result in assay [5], in assay [6], in assay [7] and in assay [8] was inactive.

Consider `COc1ccc2nccc(N3CCCN(CCNS(=O)(=O)c4ccc5c(c4)NC(=O)CS5)CC3)c2n1`, for which the figures for the growth inhibition in assay [1] and in assay [4] were 15% and 97% (active), respectively. The inhibition in assay [2] is -2%; in assay [3], -9%. Moreover, the outcome in assay [5], in assay [6], in assay [7] and in assay [8] was inactive.

`CNC(=O)COc1cc(C)c(C2CCN(CCCCNC(=O)c3ccc(-c4ccc(C(F)(F)F)cc4)cc3)CC2)cc1C`: the growth inhibition in assay [1] is 72% (active); in assay [4] it was 100% (active). The inhibition was 38% in assay [2] and 4% in assay [3]. In addition, the result in assay [5], in assay [6], in assay [7] and in assay [8] was inactive.

On to `Cc1ccc(CON2C(N)=NC(N)=NC2(C)C)c(Cl)c1` (tested in a mixture with another compound), for which the growth inhibition in assay [1] is 96% (active); in assay [4] it was 91% (active). Also, the values for the inhibition in assay [2] and in assay [3] were 67% (active) and 0%, respectively. In addition, the result in assay [5], in assay [6], in assay [7] and in assay [8] was inactive.

On to `CCCCc1ccc(S(=O)(=O)Nc2ccc3c(c2)CCN(Cc2c[nH]c4cnccc24)CC3)cc1`, for which the growth inhibition was 12% in assay [1] and 99% (active) in assay [4]. The inhibition in assay [2] is 41%; in assay [3], -5%. Moreover, the result in assay [5], in assay [6], in assay [7] and in assay [8] was inactive.

With `CCOc1ccccc1NC(=O)Nc1ccc2c(c1)CCN(C1CCC1)CC2`, the growth inhibition was 2% in assay [1] and 88% (active) in assay [4]. For the same compound, the results for the inhibition in assay [2] and in assay [3] were 15% and -3%, respectively. In addition, the outcome in assay [5], in assay [6], in assay [7] and in assay [8] was inactive.

With `COc1cc(CN=C(Nc2ccc(-c3ccccc3)cc2)Nc2ccc(C#N)cc2O)cc(OC)c1`, the growth inhibition was 64% (active) in assay [1] and 95% (active) in assay [4]. In addition, the values for the inhibition in assay [2] and in assay [3] were -4% and 5%, respectively. For the same compound, the outcome in assay [5], in assay [6], in assay [7] and in assay [8] was inactive.

Turning to `CC(C)(C)C(=O)Nc1ccc(N2CCN(C(c3ccccc3)c3ccccc3)CC2)c(Cl)c1`, the growth inhibition in assay [1] was 94% (active); in assay [4] it was 92% (active). The inhibition in assay [2] was -13%; in assay [3] it was 0%. Also, the result in assay [5], in assay [6], in assay [7] and in assay [8] was inactive.

On to `Oc1cc(Nc2ccnc3cc(-c4ccc(CN5CCCCC5)o4)c(Cl)cc23)c(Cl)cc1F`, for which the growth inhibition in assay [1] is 64% (active); in assay [4], 102% (active). The inhibition in assay [2] was -10%; in assay [3], -5%. The result in assay [5], in assay [6], in assay [7] and in assay [8] was inactive.
